Screens deposited in PubChem BioAssay by The Scripps Research Institute Molecular Screening Center.
CHRM1 agonist = human M1 muscarinic receptor agonists, primary screen, Fluo-8 calcium fluorescence, CHO-K1 cells, HTS. CHO-K1 hM1, agonist mode; 0% DMSO, 100% acetylcholine EC100. activation, % at 3 µM. actives 0.33% (n = 360,000). AID 588814, 2011;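 active = activation above the run's mean compound activation plus 3 SD, cut at about 16% in these data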;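 note: peak over basal fluorescence ratio within a 140 s kinetic read after compound addition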
Target sequence (P11229 whole entry, looked up): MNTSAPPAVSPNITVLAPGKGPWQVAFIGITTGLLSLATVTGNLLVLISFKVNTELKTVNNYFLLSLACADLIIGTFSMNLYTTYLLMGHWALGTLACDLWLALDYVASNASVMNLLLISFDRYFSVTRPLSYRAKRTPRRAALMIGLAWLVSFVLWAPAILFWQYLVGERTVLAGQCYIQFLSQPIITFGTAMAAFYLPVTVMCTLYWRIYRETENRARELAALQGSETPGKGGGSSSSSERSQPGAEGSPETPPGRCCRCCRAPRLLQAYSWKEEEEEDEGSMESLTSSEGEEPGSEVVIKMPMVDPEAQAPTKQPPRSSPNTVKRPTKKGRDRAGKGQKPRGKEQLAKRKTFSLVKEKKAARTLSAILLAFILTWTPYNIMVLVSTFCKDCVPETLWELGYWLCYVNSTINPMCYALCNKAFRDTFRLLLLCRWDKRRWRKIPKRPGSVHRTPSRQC
M1 PAM = human M1 muscarinic receptor positive allosteric modulators, primary screen, CHO-K1 cells, Fluo-8 calcium fluorescence, 1536-well. Muscarinic acetylcholine receptor M1 (Homo sapiens), P11229. AID 588819, 2011. CHO-K1 hM1, ACh EC20; 0% = ACh EC20, 100% = maximal ACh. activation, % at 3 µM. actives 0.088% (n = 360,000); in the data active = activation above about 19%, passing the limit was not always enough
CHO-K1 Ca PAM = nonselective calcium activators in parental CHO-K1 cells, primary screen, counter-screen for M1 PAM project, cell-based, Fluo-8 calcium fluorescence, full deck, 1536-well; ATP EC20; 0% at ATP EC20, 100% at ATP max; activation, % at 3 µM; actives 0.02% (n = 360,000);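 active = activation above the run cutoff, the mean activation of all test compounds plus 3 SD, cut at about 40% in these data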;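 note: peak over basal fluorescence ratio in a 140 s read after ATP addition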
CHO-K1 Ca antag = M1 antagonist counterscreen hit in parental CHO-K1 cells; AID 602250; inhibition, % at 3 µM; actives 0.6% (n = 360,000); ATP-induced calcium, Fluo-8 fluorescence;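 active = inhibition above a per-plate cutoff, the plate's mean sample inhibition plus 3 SD, cut at about 24% in these data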
CHO-K1 Ca ag = counter-screen for M1 agonists: effect in parental CHO-K1 cells | Fluo-8 calcium fluorescence; scaled to maximal ATP response, vehicle zero | activation, % at 3 µM | actives 0.48% (n = 360,000) | AID 602248, 2012; in the data active = activation above about 15%;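 note: untransfected CHO-K1 host cells lacking M1 receptor as counterscreen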
M1 antag = human M1 muscarinic receptor antagonists, primary screen, CHO-K1 cells, Fluo-8 calcium fluorescence, 1536-well; Muscarinic acetylcholine receptor M1 (Homo sapiens), P11229; CHO-K1 hM1, ACh EC80 antagonist; inhibition, % at 3 µM; actives 1.3% (n = 360,000);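 active = percent inhibition above its own plate's cutoff, namely the mean of that plate's compound wells plus 3 SD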;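 note: peak over basal fluorescence ratio during 140 s after agonist addition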
A number is an active result. This is a sample that favours compounds with a hit; in the whole collection about 2.4% have one here.

For N#CC1=C(N)Oc2cc(O)c(Cl)cc2C1c1ccccc1F (stereo not drawn) the results were CHRM1 agonist 26, M1 PAM inactive, CHO-K1 Ca PAM inactive, CHO-K1 Ca antag inactive, CHO-K1 Ca ag inactive and M1 antag inactive.
Screening O=C(C1CC(=O)N(c2ccc3c(c2)OCCO3)C1)N1CCN(c2cccc(C(F)(F)F)c2)CC1 (stereo not drawn) returned CHRM1 agonist inactive, M1 PAM inactive, CHO-K1 Ca PAM inactive, CHO-K1 Ca antag inactive, CHO-K1 Ca ag inactive and M1 antag inactive.
`COc1ccc(CCNc2nc(C)nc3c2oc2ccccc23)cc1OC` gave CHRM1 agonist inactive, M1 PAM inactive, CHO-K1 Ca PAM inactive, CHO-K1 Ca antag inactive, CHO-K1 Ca ag inactive and M1 antag inactive.
`COc1ccccc1Nc1nc2cc(C)ccc2cc1C#N` gave CHRM1 agonist inactive, M1 PAM inactive, CHO-K1 Ca PAM inactive, CHO-K1 Ca antag inactive, CHO-K1 Ca ag 15.7 and M1 antag inactive.
COc1ccc(-c2csc(NC(C)=O)n2)cc1OC was read as CHRM1 agonist inactive, M1 PAM inactive, CHO-K1 Ca PAM inactive, CHO-K1 Ca antag inactive, CHO-K1 Ca ag inactive and M1 antag inactive.
C[C@@H](c1ccccc1)N1Cc2ccccc2Oc2cc(Br)ccc2S1(=O)=O was read as CHRM1 agonist inactive, M1 PAM inactive, CHO-K1 Ca PAM inactive, CHO-K1 Ca antag inactive, CHO-K1 Ca ag inactive and M1 antag inactive.
CN1CCCN(Cc2ccccc2C(F)(F)F)CC1 was read as CHRM1 agonist inactive, M1 PAM inactive, CHO-K1 Ca PAM inactive, CHO-K1 Ca antag inactive, CHO-K1 Ca ag inactive and M1 antag 29.
Cc1ccc2nc(SCC(=O)NCc3ccc(F)cc3)nc(=O)n2c1 was read as CHRM1 agonist inactive, M1 PAM inactive, CHO-K1 Ca PAM inactive, CHO-K1 Ca antag inactive, CHO-K1 Ca ag inactive and M1 antag inactive.
Screening Cc1sc2ncnc(NCC(c3ccco3)N3CCCC3)c2c1C (stereo not drawn) returned CHRM1 agonist inactive, M1 PAM inactive, CHO-K1 Ca PAM inactive, CHO-K1 Ca antag inactive, CHO-K1 Ca ag inactive and M1 antag 90.9.
CCN(CC)CCC#CC1(O)c2ccccc2-c2ccccc21 was read as CHRM1 agonist inactive, M1 PAM inactive, CHO-K1 Ca PAM inactive, CHO-K1 Ca antag inactive, CHO-K1 Ca ag inactive and M1 antag 99.
For COC(=O)c1ccc2nc(NC(=O)COC(=O)CSc3nc(C)cc(C)n3)sc2c1 the results were CHRM1 agonist inactive, M1 PAM inactive, CHO-K1 Ca PAM inactive, CHO-K1 Ca antag inactive, CHO-K1 Ca ag 15 and M1 antag inactive.
O=S(=O)(c1ccccc1)N1CCC(O)(CSc2ccc(F)cc2)CC1 was read as CHRM1 agonist inactive, M1 PAM inactive, CHO-K1 Ca PAM inactive, CHO-K1 Ca antag inactive, CHO-K1 Ca ag 18 and M1 antag inactive.
For CC1CCc2nn(CC(=O)N3CCc4ccccc43)cc2C1 (stereo not drawn) the results were CHRM1 agonist inactive, M1 PAM inactive, CHO-K1 Ca PAM inactive, CHO-K1 Ca antag inactive, CHO-K1 Ca ag inactive and M1 antag 101.8.
Screening Cc1ccc2nc(-c3ccc(F)cc3)c(Cc3cccc(Cl)c3)n2c1 returned CHRM1 agonist inactive, M1 PAM inactive, CHO-K1 Ca PAM inactive, CHO-K1 Ca antag 32, CHO-K1 Ca ag inactive and M1 antag inactive.
CCOC(=O)C1=C(Nc2ccc(Cl)cc2)OCC1=O was read as CHRM1 agonist inactive, M1 PAM inactive, CHO-K1 Ca PAM inactive, CHO-K1 Ca antag inactive, CHO-K1 Ca ag inactive and M1 antag inactive.
COc1ccc(C)cc1Nc1n[n+](-c2ccccc2)c(-c2c(OC)ccc3ccccc23)s1 was read as CHRM1 agonist inactive, M1 PAM inactive, CHO-K1 Ca PAM inactive, CHO-K1 Ca antag inactive, CHO-K1 Ca ag 16 and M1 antag 31.
Screening COc1ccc(C(C)(O)c2nc(-c3ccc4c(c3)OCO4)cs2)cc1 (stereo not drawn) returned CHRM1 agonist inactive, M1 PAM inactive, CHO-K1 Ca PAM inactive, CHO-K1 Ca antag inactive, CHO-K1 Ca ag inactive and M1 antag inactive.
